# From PubChem BioAssay
# “And” between values parts separate entries of the source, which are not always exact repeats. Equal entries are not always repeated. The source made the active and inactive calls. Unless noted, no stated cut-off is given here; in the data, active means inhibition above about 80%; inactive means the rest.
# Columns and labels:
# [1] = growth inhibition, single agents and combos, CRL2098, cell-based, BGB or cisplatin IC20 combos, synergistic combos for chromothripsis tumors (AID 1671454); conditions: CRL2098 osteosarcoma cells, drug combinations, stronger effect = higher value;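 further: cells exposed for 96 h before readout; 0% = vehicle DMSO and 100% = killing by high DMSO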
# [2] = growth inhibition, single agents and combos, HD-MB03, cell-based, BGB or cisplatin IC20 combos, synergistic combos for chromothripsis tumors (AID 1671455; in the data active means inhibition above about 83%;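 further: 0% = vehicle DMSO and 100% = high DMSO as cytotoxic control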); conditions: HD-MB03 medulloblastoma cells, stronger effect = higher value
# [3] = growth inhibition, single agents and combos, UWB1.289, cell-based, BGB or cisplatin combos, synergistic combos for chromothripsis tumors (AID 1671456); conditions: UWB1.289 ovarian carcinoma cells, stronger effect = higher value;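 further: cells exposed to compound for four days; 0% = vehicle DMSO and 100% = killing by high DMSO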
# [4] = growth inhibition, single agents and combos, LFS_MB_2R, cell-based, cisplatin combos, synergistic combos for chromothripsis tumors (AID 1671457); conditions: LFS_MB_2R medulloblastoma cells, stronger effect = higher value;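 further: cells exposed to compound for four days before readout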
# [5] = growth inhibition, MDA-MB-436, cell-based, BGB or cisplatin combos, synergistic combos for chromothripsis tumors (AID 1671458; call rule not given here;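 further: cells exposed for 96 hours; 0% = vehicle DMSO and 100% = killing by high DMSO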); conditions: MDA-MB-436 breast carcinoma growth inhibition, drug combinations, stronger effect = higher value
# [6] = UWB1.289_BRCA1 ovarian cancer growth, cell-based, BGB or cisplatin combinations (AID 1671459); conditions: UWB1.289 BRCA1 ovarian carcinoma, drug combinations, stronger effect = higher value
# [7] = drug combination toxicity in non-malignant astrocytes – cell-based, BGB or cisplatin IC20 combos, cytotoxicity control for chromothriptic childhood tumor combination screen (AID 1671460); conditions: Human astrocytes, viability inhibition, drug combinations, at 0.5 µM, stronger effect = higher value;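 further: cells exposed to compounds for 96 hours before viability readout; 0% = vehicle and 100% = killing control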
# [8] = BT084 cell growth, single and combined drugs, ICGC_MB145, cisplatin and BGB IC40 combos (AID 1671461); conditions: BT084 medulloblastoma cells, drug combinations, stronger effect = higher value;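 further: cells exposed to drugs for 96 hours; 0% = vehicle DMSO and 100% = high DMSO full killing control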
# [9] = RCMB18 cell growth, single agent and combined, cisplatin and BGB IC40 combos (AID 1671462); conditions: RCMB18 medulloblastoma cells, stronger effect = higher value;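 further: cells exposed to compound for four days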
# [10] = CRL1545 cell growth, single agent and combined, cisplatin and BGB IC20 combos (AID 1671464); conditions: CRL1545 osteosarcoma cells, stronger effect = higher value;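 further: cells exposed to compound for 96 hours before readout; 0% = vehicle DMSO and 100% = high DMSO killing control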
# [11] = growth inhibition, single agent or in combination, cell-based, chromothripsis tumors, cisplatin or BGB combos (AID 1671449); conditions: LFS_MB_P medulloblastoma cells;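 further: cells exposed for 96 hours; 0% = vehicle DMSO and 100% = killing by high DMSO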
# [12] = growth inhibition, single agent and combos, cell-based, chromothripsis tumors, cisplatin or BGB combos (AID 1671450); conditions: HDN33 neuroblastoma cells, stronger effect = higher value;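 further: cells exposed to compound for four days; 0% = vehicle DMSO and 100% = cell killing by high DMSO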
# [13] = growth inhibition, single agents and combos, ICB984, cell-based, cisplatin or BGB combos, synergistic combos for chromothripsis tumors (AID 1671451; call rule not given here;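 further: cells exposed for 96 hours before readout; 0% = vehicle DMSO and 100% = killing by high DMSO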); conditions: ICB984 medulloblastoma cells, drug combinations, stronger effect = higher value
# [14] = growth inhibition, single agents and combos, LFS_MB_1R, cell-based, cisplatin or BGB combos, synergistic combos for chromothripsis tumors (AID 1671452); conditions: LFS_MB_1R medulloblastoma cells, stronger effect = higher value;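 further: cells exposed for 96 hours before readout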
# [15] = growth inhibition, single agents and combos, HTB85, cell-based, BGB or cisplatin IC20 combos, synergistic combos for chromothripsis tumors (AID 1671453); conditions: HTB85 osteosarcoma cells, drug combinations, stronger effect = higher value;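 further: cells exposed for 96 hours before readout; 0% = vehicle DMSO and 100% = high DMSO killing control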
# [16] = measured here: combination with BGB at IC20, at 0.5 µM
# [17] = measured here: combination with cisplatin at IC20, at 0.5 µM
# [18] = measured here: combo with BGB at IC20, at 0.5 µM
# [19] = measured here: combo with cisplatin at IC20, at 0.5 µM
# [20] = measured here: inhibition with BGB combination, at 0.05 µM
# [21] = measured here: inhibition with cisplatin combination, at 0.05 µM
# [22] = measured here: combination with cisplatin, at 0.5 µM
# [23] = measured here: combination with cisplatin, at 5 µM
# [24] = measured here: BGB combination, at 0.5 µM
# [25] = measured here: BGB combination, at 5 µM
# [26] = measured here: cisplatin combination, at 0.5 µM
# [27] = measured here: cisplatin combination, at 5 µM
# [28] = BGB combination, concentration series, at 5 µM
# [29] = cisplatin combination, concentration series, at 5 µM
# [30] = measured here: combo with BGB IC20
# [31] = measured here: combo with cisplatin IC20
# [32] = cisplatin combination, at 0.5 µM
# [33] = measured here: BGB IC40 combination 0.05 uM, at 0.05 µM
# [34] = measured here: BGB IC40 combination, at 0.05 µM
# [35] = measured here: with BGB IC20 combination, at 0.5 µM
# [36] = measured here: with cisplatin IC20 combination, at 0.5 µM
# [37] = measured here: combination with BGB IC40, at 0.05 µM
compound,measurement,setting,value
CCCCCCCCCC(=O)N[C@@H](Cc1c[nH]c2ccccc12)C(=O)N[C@@H](CC(N)=O)C(=O)N[C@@H](CC(=O)O)C(=O)NC1C(=O)NCC(=O)N[C@@H](CCCN)C(=O)N[C@@H](CC(=O)O)C(=O)N[C@H](C)C(=O)N[C@@H](CC(=O)O)C(=O)NCC(=O)N[C@H](CO)C(=O)N[C@@H](C(C)CC(=O)O)C(=O)N[C@@H](CC(=O)c2ccccc2N)C(=O)OC1C (stereo partly specified),inhibition,[1]; at 0.5 µM,-34.4% (inactive) and -31.7% (inactive)
same,inhibition,[1]; [16],-39.7% and -27.2%
same,inhibition,[1]; [17],-14% and -62.4%
same,inhibition,[2]; at 0.5 µM,-9.94% (inactive) and -8.88% (inactive)
same,inhibition,[2]; [18],-6.42% and -16.2%
same,inhibition,[2]; [19],-14.7% and -5.25%
same,inhibition,[3]; at 0.5 µM,10.2% (inactive) and 12.2% (inactive)
same,inhibition,[3]; [20],-9.69% and -2.7%
same,inhibition,[3]; [21],-15.8% and -25.8%
same,inhibition,[4]; at 0.5 µM,-23.5% (inactive) and -6.81% (inactive)
same,inhibition,[4]; [22],-31.3% and -1.96%
same,inhibition,[4]; [23],-80.2% and 9.2%
same,inhibition,[5]; at 0.5 µM,-16.9% (inactive) and 1.2% (inactive)
same,inhibition,[5]; [24],-8.45% and 11.2%
same,inhibition,[5]; [25],-21.2% and 5.73%
same,inhibition,[5]; [26],-33.4% and -3.35%
same,inhibition,[5]; [27],-35% and -1.3%
same,inhibition,[6]; [28],0.446% and -9.8%
same,inhibition,[6]; at 0.5 µM,-0.18% (inactive) and -1.59% (inactive)
same,inhibition,[6]; [29],29.6% and 3.48%
same,inhibition,[7],-6.51% (inactive) and -21.5% (inactive)
same,inhibition,[7]; [30],-8.41% and -24.6%
same,inhibition,[7]; [31],-7.76% and -27.2%
same,inhibition,[8]; at 0.5 µM,-50.8% (inactive) and -0.72% (inactive)
same,inhibition,[8]; [32],-32.6% and -11.3%
same,inhibition,"[8]; cisplatin combination, at 5 µM",-30.3% and -7.6%
same,inhibition,[8]; [33],-7.72% and 14.6%
same,inhibition,"[8]; single agent, at 5 µM",-22.5% and -17.6%
same,inhibition,[9]; at 0.5 µM,-14.5% (inactive) and -23% (inactive)
same,inhibition,"[9]; cisplatin combo, at 5 µM",-29.9% and -45.9%
same,inhibition,[9]; [34],-12.3% and 4.76%
same,inhibition,[9]; [22],-0.362% and -63.9%
same,inhibition,"[9]; single agent, at 5 µM",-26.6% and -8.51%
same,inhibition,[10]; at 0.5 µM,12.4% (inactive) and 0.47% (inactive)
same,inhibition,[10]; [35],12.1% and 6.43%
same,inhibition,[10]; [36],10.6% and -4.18%
same,inhibition,"[10]; single agent, at 0.05 µM",-15.3% and 8.61%
same,inhibition,"[10]; single agent, at 5 µM",20.8% and -15.6%
NC(=O)c1cccc2cn(-c3ccc(C4CCCNC4)cc3)nc12 (stereo unspecified),inhibition,"[11]; at 0.5 µM, stronger effect = higher value",-22.2% (inactive)
same,inhibition,"[11]; measured here: combination with BGB IC20, at 0.005 µM",9.92%
same,inhibition,"[11]; measured here: combination with BGB IC40, at 0.005 µM",-8.03%
same,inhibition,[11]; [37],-6.95%
same,inhibition,"[11]; measured here: combination with cisplatin, at 0.5 µM, stronger effect = higher value",-37.4%
same,inhibition,"[11]; measured here: combination with cisplatin, at 5 µM, stronger effect = higher value",-29.2%
same,inhibition,"[12]; BGB combo, at 5 µM",-13.1%
same,inhibition,[12]; at 0.5 µM,-12.8% (inactive)
same,inhibition,"[12]; cisplatin combo, at 5 µM",28.2%
same,inhibition,[12]; [35],-14.6%
same,inhibition,[12]; [36],-19.6%
same,inhibition,"[12]; single agent, at 5 µM",44.3%
same,inhibition,"[13]; BGB IC20 combo, at 0.005 µM",-10.7%
same,inhibition,"[13]; BGB IC40 combo, at 0.005 µM",-50.8%
same,inhibition,"[13]; BGB IC40 combo, at 0.05 µM",-43.2%
same,inhibition,[13]; at 0.5 µM,-25.3% (inactive)
same,inhibition,"[13]; cisplatin combo, at 0.05 µM",-48.9%
same,inhibition,"[13]; cisplatin combo, at 0.5 µM",-42.4%
same,inhibition,"[13]; cisplatin combo, at 5 µM",-33%
same,inhibition,"[13]; measured here: 5 uM single agent, at 5 µM",-12.1%
same,inhibition,[14]; at 0.5 µM,-17.8% (inactive)
same,inhibition,[14]; [37],-23.5%
same,inhibition,[14]; [22],-55.4%
same,inhibition,[14]; [23],-54.7%
same,inhibition,[15]; at 0.5 µM,-22% (inactive)
same,inhibition,"[15]; measured here: with BGB IC20, at 0.5 µM",-26.2%
same,inhibition,"[15]; measured here: with BGB IC20, at 5 µM",-8.36%
same,inhibition,"[15]; measured here: with cisplatin IC20, at 0.5 µM",-25.1%
same,inhibition,"[15]; measured here: with cisplatin IC20, at 5 µM",8.74%
same,inhibition,"[15]; single agent, at 5 µM",31.7%
same,inhibition,[1]; at 0.5 µM,-34.1% (inactive)
same,inhibition,[1]; [16],-52.1%
same,inhibition,[1]; [17],-0.058%
same,inhibition,[2]; at 0.5 µM,-5.6% (inactive)
same,inhibition,[2]; [18],-17.4%
same,inhibition,[2]; [19],6.18%
same,inhibition,[3]; at 0.5 µM,-3.23% (inactive)
same,inhibition,[3]; [20],2.85%
same,inhibition,[3]; [21],-19.1%
same,inhibition,[4]; at 0.5 µM,-4.32% (inactive)
same,inhibition,[4]; [22],-10.3%
same,inhibition,[4]; [23],-4.18%
same,inhibition,[5]; at 0.5 µM,13.9% (inactive)
same,inhibition,[5]; [24],-2.85%
same,inhibition,[5]; [25],-6.33%
same,inhibition,[5]; [26],15.6%
same,inhibition,[5]; [27],32.2%
same,inhibition,[6]; [28],-5.8%
same,inhibition,[6]; at 0.5 µM,0.96% (inactive)
same,inhibition,[6]; [29],23.7%
same,inhibition,[7],-10.9% (inactive)
same,inhibition,[7]; [30],-10.9%
same,inhibition,[7]; [31],-15.8%
same,inhibition,[8]; at 0.5 µM,-8.13% (inactive)
same,inhibition,[8]; [32],-15.8%
same,inhibition,"[8]; cisplatin combination, at 5 µM",-1.06%
same,inhibition,[8]; [33],4.73%
same,inhibition,"[8]; single agent, at 5 µM",-30.1%
same,inhibition,[9]; at 0.5 µM,-4.94% (inactive)
same,inhibition,"[9]; cisplatin combo, at 5 µM",-39.1%
same,inhibition,[9]; [34],-13.7%
same,inhibition,[9]; [22],-10.1%
same,inhibition,"[9]; single agent, at 5 µM",-43.2%
same,inhibition,[10]; at 0.5 µM,-29.8% (inactive)
same,inhibition,[10]; [35],-55.3%
same,inhibition,[10]; [36],-17%
same,inhibition,"[10]; single agent, at 0.05 µM",-35.4%
same,inhibition,"[10]; single agent, at 5 µM",30.1%
